From the supplement of paper PMC10849652
The full data set covers some 7,900 targets. This sample favours those with a hit. About 0.6% of all pairs of compound and target were hits.

Key:
Test in all cases: log2 fold change, soluble protein after heating vs DMSO (PISA); higher = thermal stabilisation; K562 cells, 10 uM, 30 min; active = over 0.2 and 3.5 SD of the protein, either way, in both replicates (recomputed)
[1] = compound: CS(=O)(=O)c1ccc(-c2cnc(N)c(C(=O)Nc3ccccc3)n2)cc1
In short: (§1)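 K562 cells at 2×10^6 cells/mL were exposed to 10 μM compound for 30 min, then aliquots were heated for 3 min across 48°C-58°C, pooled, and extracted in PBS containing 0.5% NP-40 at 4°C. The supernatant after 21,000xg for 90 min was taken as soluble protein and measured by TMTpro 16plex LC-MS/MS with channel sums equalised. Thermal stability is reported relative to control samples, with values from duplicates. Fold changes are given on a log2 scale.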

[2] = compound: C[C@@H](Oc1cc(-c2cnn(C3CCNCC3)c2)cnc1N)c1c(Cl)ccc(F)c1Cl [crizotinib]
In short: as §1

[3] = compound: C[C@@H]1COCCN1C2=NC(=NC(=C2)C3(CC3)S(=O)(=O)C)C4=C5C=CNC5=CC=C4
In short: as §1

[4] = compound: C[C@H](C1=CC=C(C=C1)C(=O)NC2=C3C=CNC3=NC=C2)N
In short: as §1

[5] = compound: C[C@H](Nc1ncnc2nc[nH]c12)c1cc2cccc(Cl)c2c(=O)n1-c1ccccc1 [duvelisib]
In short: as §1

[6] = compound: Cc1cc(Nc2cc(CN3CCOCC3)c3nc(C)c(Cc4ccc(Cl)cc4F)n3n2)n[nH]1 [gandotinib]
In short: as §1

[7] = compound: Cc1cc(Nc2cc(N3CCN(C)CC3)nc(Sc3ccc(NC(=O)C4CC4)cc3)n2)n[nH]1 [tozasertib]
In short: as §1

[8] = compound: Cc1cc(SCc2sc(-c3ccc(C(F)(F)F)cc3)nc2C)ccc1OCC(=O)O
In short: as §1

[9] = compound: Cc1ccc(-n2nc(C(C)(C)C)cc2NC(=O)Nc2ccc(OCCN3CCOCC3)c3ccccc23)cc1 [doramapimod]
In short: as §1

[10] = compound: Cc1ccc(C(=O)N(CCCN)[C@@H](c2nc3cc(Cl)ccc3c(=O)n2Cc2ccccc2)C(C)C)cc1 [ispinesib]
In short: as §1

[11] = compound: Cc1ccc(NC(=O)c2ccc(CN3CC[C@H](N(C)C)C3)c(C(F)(F)F)c2)cc1Nc1nccc(-c2cncnc2)n1 [bafetinib]
In short: as §1

[12] = compound: Cc1cccc(CC(=O)N2CCc3c2ccc(-c2cn(C)c4ncnc(N)c24)c3F)n1
In short: as §1

[13] = compound: Cc1cn(-c2cc(NC(=O)c3ccc(C)c(Nc4nccc(-c5cccnc5)n4)c3)cc(C(F)(F)F)c2)cn1 [nilotinib]
In short: as §1

[14] = compound: Cc1nc(Nc2n[nH]c3c2CN(C(=O)N[C@H](CN(C)C)c2ccccc2)C3(C)C)c2sccc2n1
In short: as §1

[15] = compound: Cc1nc(Nc2ncc(C(=O)Nc3c(C)cccc3Cl)s2)cc(N2CCN(CCO)CC2)n1 [dasatinib]
In short: as §1

[16] = compound: Cc1ncc(-c2ccnc(Nc3ccc(S(C)(=O)=O)cc3)n2)n1C(C)C
In short: as §1

[17] = compound: Cn1cc(-c2ccc3c(c2)CCN3C(=O)Cc2cccc(C(F)(F)F)c2)c2c(N)ncnc21
In short: as §1

[18] = compound: Cn1cc(-c2ccc3nnc(C(F)(F)c4ccc5ncccc5c4)n3n2)cn1
In short: as §1

[19] = compound: Cn1cncc1[C@@](N)(c1ccc(Cl)cc1)c1ccc2c(c1)c(-c1cccc(Cl)c1)cc(=O)n2C [tipifarnib]
In short: as §1

[20] = compound: FC(F)(F)c1ccc(/C=C/c2nc(COc3ccc(CCCCn4ccnn4)cc3)co2)cc1 [mubritinib]
In short: as §1

Measured: log2 fold change

XPOT (UniProt O43592)
Sequence of UniProt O43592 (O43592 whole entry, looked up): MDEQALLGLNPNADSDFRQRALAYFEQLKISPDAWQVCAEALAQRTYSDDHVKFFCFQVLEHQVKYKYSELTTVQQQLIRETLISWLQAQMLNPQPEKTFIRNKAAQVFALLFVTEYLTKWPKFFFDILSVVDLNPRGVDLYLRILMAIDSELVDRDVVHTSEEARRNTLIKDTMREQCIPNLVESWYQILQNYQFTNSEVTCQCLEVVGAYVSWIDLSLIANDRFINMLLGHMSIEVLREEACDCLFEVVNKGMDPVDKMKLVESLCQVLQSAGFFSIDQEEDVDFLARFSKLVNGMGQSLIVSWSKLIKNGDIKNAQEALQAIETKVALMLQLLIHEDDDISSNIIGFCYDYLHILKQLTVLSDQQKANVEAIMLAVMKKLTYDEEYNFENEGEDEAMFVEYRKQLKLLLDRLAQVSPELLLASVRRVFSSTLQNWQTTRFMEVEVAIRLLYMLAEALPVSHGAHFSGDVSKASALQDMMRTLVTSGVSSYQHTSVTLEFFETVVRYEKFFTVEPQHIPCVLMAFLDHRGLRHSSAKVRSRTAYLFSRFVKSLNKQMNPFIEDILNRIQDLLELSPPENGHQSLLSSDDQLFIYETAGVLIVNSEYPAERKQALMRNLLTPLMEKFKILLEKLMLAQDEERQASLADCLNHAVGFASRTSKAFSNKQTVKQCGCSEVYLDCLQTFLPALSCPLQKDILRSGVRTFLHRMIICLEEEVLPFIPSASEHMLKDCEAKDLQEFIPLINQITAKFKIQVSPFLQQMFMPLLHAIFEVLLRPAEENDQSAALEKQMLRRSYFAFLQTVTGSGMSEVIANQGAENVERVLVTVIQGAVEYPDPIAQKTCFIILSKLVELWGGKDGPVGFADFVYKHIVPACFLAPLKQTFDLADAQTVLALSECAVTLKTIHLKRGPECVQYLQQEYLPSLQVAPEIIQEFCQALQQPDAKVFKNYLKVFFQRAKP
inactive: [1] 0.009 | [2] -0.123 | [3] 0.024 | [4] -0.001 | [5] 0.005 | [6] -0.177 | [7] 0.15 | [8] 0.068 | [9] -0.011 | [10] -0.12 | [11] -0.014 | [12] 0.013 | [13] -0.083 | [14] -0.012 | [15] -0.13 | [16] 0.083 | [17] -0.075 | [18] 0.066 | [19] -0.173 | [20] 0.077

WASH2P (UniProt Q6VEQ5)
Sequence of UniProt Q6VEQ5 (Q6VEQ5 whole entry, looked up): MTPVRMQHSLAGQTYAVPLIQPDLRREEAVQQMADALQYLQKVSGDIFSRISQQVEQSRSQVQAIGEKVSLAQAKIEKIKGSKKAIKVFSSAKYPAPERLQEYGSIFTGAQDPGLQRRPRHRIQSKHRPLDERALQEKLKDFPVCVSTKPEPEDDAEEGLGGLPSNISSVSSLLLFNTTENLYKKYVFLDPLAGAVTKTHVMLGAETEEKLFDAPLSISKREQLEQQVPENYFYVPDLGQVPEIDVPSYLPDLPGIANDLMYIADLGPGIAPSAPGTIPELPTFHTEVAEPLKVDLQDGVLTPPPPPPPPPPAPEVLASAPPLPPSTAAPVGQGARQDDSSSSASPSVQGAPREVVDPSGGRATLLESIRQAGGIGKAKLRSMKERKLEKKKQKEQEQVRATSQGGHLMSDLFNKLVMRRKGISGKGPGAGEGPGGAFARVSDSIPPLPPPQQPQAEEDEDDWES
active: [2] -0.321 | [10] -0.358
inactive: [1] -0.002 | [3] -0.017 | [4] 0.021 | [5] -0.02 | [6] -0.03 | [7] -0.071 | [8] -0.038 | [9] 0.041 | [11] -0.06 | [12] 0.017 | [13] -0.069 | [14] -0.019 | [15] 0.03 | [16] 0.01 | [17] -0.008 | [18] 0.011 | [19] 0.043 | [20] 0.06

WDCP (UniProt Q9H6R7)
inactive: [1] -0.018 | [2] 0.079 | [3] -0.046 | [4] -0.024 | [5] -0.007 | [6] 0.047 | [7] 0.094 | [8] 0.084 | [9] 0.005 | [10] 0.032 | [11] -0.052 | [12] -0.05 | [13] -0.149 | [14] -0.12 | [15] -0.074 | [16] -0.035 | [17] -0.099 | [18] -0.001 | [19] -0.029 | [20] 0

TMEM223 (UniProt A0PJW6)
Sequence of UniProt A0PJW6 (A0PJW6 whole entry, looked up): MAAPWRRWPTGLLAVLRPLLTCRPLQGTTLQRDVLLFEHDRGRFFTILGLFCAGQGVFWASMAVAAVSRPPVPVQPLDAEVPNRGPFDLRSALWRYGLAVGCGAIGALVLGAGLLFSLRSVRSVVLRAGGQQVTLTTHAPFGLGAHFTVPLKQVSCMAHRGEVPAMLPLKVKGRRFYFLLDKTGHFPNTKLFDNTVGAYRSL
inactive: [1] -0.008 | [2] -0.045 | [3] 0.038 | [4] 0.002 | [5] 0.043 | [6] -0.14 | [7] 0.061 | [8] 0 | [9] 0.015 | [11] -0.156 | [12] -0.005 | [13] 0.032 | [14] 0.033 | [15] -0.052 | [16] -0.079 | [17] -0.025 | [18] 0.038 | [19] 0.013 | [20] 0.044
active: [10] -0.254

VPS8 (UniProt Q8N3P4)
Sequence of UniProt Q8N3P4 (Q8N3P4 whole entry, looked up): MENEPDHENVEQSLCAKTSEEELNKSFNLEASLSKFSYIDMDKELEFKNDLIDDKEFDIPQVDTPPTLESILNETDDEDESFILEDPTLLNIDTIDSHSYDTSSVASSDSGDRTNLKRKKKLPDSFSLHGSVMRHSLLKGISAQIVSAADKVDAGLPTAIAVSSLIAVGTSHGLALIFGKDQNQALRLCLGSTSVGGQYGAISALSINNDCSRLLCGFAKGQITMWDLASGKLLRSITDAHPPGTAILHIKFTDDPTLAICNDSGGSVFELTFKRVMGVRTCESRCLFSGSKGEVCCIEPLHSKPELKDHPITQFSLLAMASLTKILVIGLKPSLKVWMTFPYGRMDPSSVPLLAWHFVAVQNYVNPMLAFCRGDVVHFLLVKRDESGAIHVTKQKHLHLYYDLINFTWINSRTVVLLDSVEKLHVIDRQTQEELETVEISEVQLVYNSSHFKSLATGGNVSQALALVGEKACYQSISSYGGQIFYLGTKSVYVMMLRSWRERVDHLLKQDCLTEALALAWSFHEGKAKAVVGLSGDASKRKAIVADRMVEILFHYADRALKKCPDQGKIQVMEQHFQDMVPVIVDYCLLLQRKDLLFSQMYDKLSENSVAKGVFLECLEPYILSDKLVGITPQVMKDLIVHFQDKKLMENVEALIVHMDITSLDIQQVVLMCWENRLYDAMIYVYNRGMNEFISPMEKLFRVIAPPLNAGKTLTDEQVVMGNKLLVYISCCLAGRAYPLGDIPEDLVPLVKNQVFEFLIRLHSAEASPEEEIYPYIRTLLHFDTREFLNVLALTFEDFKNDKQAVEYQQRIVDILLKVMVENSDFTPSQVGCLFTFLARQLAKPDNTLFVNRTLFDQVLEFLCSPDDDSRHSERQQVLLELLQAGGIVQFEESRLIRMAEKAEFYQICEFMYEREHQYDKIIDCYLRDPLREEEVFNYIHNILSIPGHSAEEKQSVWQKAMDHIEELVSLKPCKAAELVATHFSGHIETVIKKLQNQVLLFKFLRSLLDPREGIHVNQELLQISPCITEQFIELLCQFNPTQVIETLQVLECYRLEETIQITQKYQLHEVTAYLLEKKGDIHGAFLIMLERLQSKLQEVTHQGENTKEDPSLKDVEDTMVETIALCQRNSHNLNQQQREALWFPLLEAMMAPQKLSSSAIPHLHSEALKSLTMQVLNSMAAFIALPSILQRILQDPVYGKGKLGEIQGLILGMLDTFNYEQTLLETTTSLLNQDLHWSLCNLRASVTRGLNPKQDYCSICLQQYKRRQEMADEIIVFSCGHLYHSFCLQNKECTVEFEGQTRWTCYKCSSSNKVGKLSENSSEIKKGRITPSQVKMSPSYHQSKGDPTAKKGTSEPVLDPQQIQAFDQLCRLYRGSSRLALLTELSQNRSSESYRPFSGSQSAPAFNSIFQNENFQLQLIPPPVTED
inactive: [1] 0.024 | [2] -0.12 | [3] 0.016 | [4] 0.127 | [5] 0.038 | [6] -0.097 | [7] 0.065 | [8] 0.083 | [9] 0 | [10] -0.154 | [11] 0.073 | [12] 0.043 | [13] -0.162 | [14] -0.018 | [15] -0.107 | [16] 0.035 | [17] -0.018 | [18] -0.083 | [19] -0.078 | [20] 0.043

XPO5 (UniProt Q9HAV4)
Sequence of UniProt Q9HAV4 (Q9HAV4 whole entry, looked up): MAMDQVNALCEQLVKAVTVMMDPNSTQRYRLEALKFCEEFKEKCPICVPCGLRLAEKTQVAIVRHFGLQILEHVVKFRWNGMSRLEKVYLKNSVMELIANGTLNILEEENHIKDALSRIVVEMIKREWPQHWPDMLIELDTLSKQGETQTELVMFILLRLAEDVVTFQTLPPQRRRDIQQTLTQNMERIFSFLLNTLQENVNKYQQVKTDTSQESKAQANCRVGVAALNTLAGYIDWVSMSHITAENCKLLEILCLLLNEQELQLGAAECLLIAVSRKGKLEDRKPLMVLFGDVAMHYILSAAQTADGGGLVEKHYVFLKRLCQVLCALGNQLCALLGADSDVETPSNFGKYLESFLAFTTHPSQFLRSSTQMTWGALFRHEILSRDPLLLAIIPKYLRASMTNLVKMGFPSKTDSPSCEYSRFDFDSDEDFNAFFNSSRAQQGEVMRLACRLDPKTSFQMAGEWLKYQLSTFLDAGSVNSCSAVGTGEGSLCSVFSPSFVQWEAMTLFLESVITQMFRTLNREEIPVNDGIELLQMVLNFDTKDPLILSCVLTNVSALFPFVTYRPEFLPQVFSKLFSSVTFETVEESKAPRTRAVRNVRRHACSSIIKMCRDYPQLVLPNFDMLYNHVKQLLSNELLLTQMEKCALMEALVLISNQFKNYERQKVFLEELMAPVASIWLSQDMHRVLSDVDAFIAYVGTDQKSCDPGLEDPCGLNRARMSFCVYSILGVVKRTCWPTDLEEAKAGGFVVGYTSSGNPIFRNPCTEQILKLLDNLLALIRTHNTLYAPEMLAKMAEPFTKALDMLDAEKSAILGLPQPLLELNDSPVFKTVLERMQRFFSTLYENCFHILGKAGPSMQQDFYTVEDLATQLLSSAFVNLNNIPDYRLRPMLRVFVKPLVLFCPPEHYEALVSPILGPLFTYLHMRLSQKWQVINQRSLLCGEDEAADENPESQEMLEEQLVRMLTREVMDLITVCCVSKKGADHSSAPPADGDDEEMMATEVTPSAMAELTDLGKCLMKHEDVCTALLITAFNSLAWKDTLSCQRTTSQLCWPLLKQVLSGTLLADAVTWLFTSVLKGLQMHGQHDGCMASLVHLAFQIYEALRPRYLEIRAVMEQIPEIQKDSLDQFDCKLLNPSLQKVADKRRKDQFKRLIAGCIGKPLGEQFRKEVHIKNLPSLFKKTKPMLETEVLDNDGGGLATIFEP
inactive: [1] -0.008 | [2] -0.052 | [3] 0.021 | [4] -0.026 | [5] 0.007 | [6] -0.192 | [7] 0.03 | [8] 0.064 | [9] -0.043 | [10] -0.079 | [11] -0.037 | [12] 0.036 | [13] -0.07 | [14] -0.118 | [15] -0.11 | [16] -0.054 | [17] 0.026 | [18] 0.004 | [19] -0.071 | [20] 0.006

TXNL1 (UniProt O43396)
Sequence of UniProt O43396 (O43396 whole entry, looked up): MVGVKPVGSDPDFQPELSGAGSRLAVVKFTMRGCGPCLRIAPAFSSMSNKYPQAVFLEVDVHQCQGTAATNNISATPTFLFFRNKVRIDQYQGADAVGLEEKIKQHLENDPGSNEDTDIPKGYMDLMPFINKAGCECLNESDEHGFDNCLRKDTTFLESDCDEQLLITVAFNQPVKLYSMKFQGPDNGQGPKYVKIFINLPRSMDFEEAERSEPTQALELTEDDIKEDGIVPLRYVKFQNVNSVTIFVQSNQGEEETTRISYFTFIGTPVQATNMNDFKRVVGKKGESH
inactive: [1] 0.027 | [2] 0.067 | [3] -0.01 | [4] -0.028 | [5] 0.013 | [6] -0.076 | [7] 0.038 | [8] 0.068 | [9] -0.049 | [10] 0.07 | [11] 0.04 | [12] 0.005 | [13] -0.035 | [14] -0.006 | [15] -0.074 | [16] 0.008 | [17] -0.004 | [18] -0.035 | [19] -0.06 | [20] 0.057

TOM1 isoform 2 (UniProt O60784)
Sequence of UniProt O60784 (O60784 whole entry, looked up): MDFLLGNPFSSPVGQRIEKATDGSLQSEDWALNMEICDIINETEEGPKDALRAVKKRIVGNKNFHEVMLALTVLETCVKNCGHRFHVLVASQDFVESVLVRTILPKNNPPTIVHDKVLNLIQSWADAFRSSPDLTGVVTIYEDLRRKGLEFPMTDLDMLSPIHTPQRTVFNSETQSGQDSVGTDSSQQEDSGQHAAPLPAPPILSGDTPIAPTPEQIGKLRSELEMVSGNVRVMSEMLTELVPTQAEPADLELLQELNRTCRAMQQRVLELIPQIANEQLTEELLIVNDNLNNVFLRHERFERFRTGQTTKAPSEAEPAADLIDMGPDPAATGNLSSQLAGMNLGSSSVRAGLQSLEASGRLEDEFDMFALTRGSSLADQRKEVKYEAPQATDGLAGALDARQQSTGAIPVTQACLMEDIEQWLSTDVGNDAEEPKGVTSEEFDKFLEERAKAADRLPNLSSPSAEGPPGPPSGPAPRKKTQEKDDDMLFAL
inactive: [1] 0.146 | [2] -0.002 | [3] 0.035 | [4] -0.096 | [5] 0.043 | [6] 0.101 | [7] 0.013 | [8] 0.023 | [9] -0.078 | [10] -0.043 | [11] -0.122 | [12] 0.026 | [13] -0.055 | [14] -0.104 | [15] -0.034 | [16] 0.116 | [17] -0.015 | [18] -0.012 | [19] 0.022 | [20] -0.033
